# How the values were obtained:
# Conditions in all cases: concentration: 1 μM, replicates: in singlicate; n = 1
# BTK = tested on: BTK
# BUB1 = tested on: BUB1
# CAMK1B = tested on: CAMK1B
# CAMK1D = tested on: CAMK1D
# CAMK1G = tested on: CAMK1G
# CAMK1 = tested on: CAMK1
# CAMK2A = tested on: CAMK2A
# CAMK2B = tested on: CAMK2B
# CAMK2D = tested on: CAMK2D
# CAMK2G = tested on: CAMK2G
# 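Note: KINOMEscan kinase panel screen.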
SMILES,%Inh (BTK) [%],%Inh (BUB1) [%],%Inh (CAMK1B) [%],%Inh (CAMK1D) [%],%Inh (CAMK1G) [%],%Inh (CAMK1) [%],%Inh (CAMK2A) [%],%Inh (CAMK2B) [%],%Inh (CAMK2D) [%],%Inh (CAMK2G) [%]
Cc1c(Cn2c3ccccc3n3c(=O)cc(N4CCOCC4)nc23)cccc1C(F)(F)F [GSK2306394],0,3,13,20,0,5,0,0,9,7
O=C(Nc1n[nH]c2nc(-c3ccco3)c(Br)cc12)C1CCN(Cc2ccccc2)C1.O=C(O)[C@H](O)[C@@H](O)C(=O)O (stereo not shown) [SB-742034],0,0,0,22,10,29,30,20,7,17
Fc1ccc(-c2nc3n(c2-c2ccncc2)CCS3)cc1 [GI98581],0,53,31,1,0,0,0,0,3,14
CSc1ccc(-c2nc3n(c2-c2ccncc2)CCC3)cc1 [SKF-105561],0,90,0,15,0,0,0,0,0,0
NS(=O)(=O)c1cccc(N/C=C2\C(=O)Nc3ccc(S(=O)(=O)Cc4c(Cl)cccc4Cl)cc32)c1 [GSK398099],0,34,23,17,26,27,0,0,26,16
c1ccc(-c2ccnc3[nH]ccc23)cc1 [SB-693578],0,58,11,9,15,14,0,15,31,21
COc1ccc(Nc2nccc(N3CCC(NC(=O)C(C)c4ccc(Cl)cc4)CC3)n2)cc1 (stereo not shown) [GSK1379812],0,6,32,23,13,25,0,0,14,36
O=C1NC(=O)C(c2ccc(Cl)cc2)=C1Nc1cccc(Cl)c1 [SB-317651],0,0,3,4,0,0,0,0,0,0
O=C(Nc1n[nH]c2nc(-c3cccs3)c(Br)cc12)C1CC1 [SB-735297],0,0,0,0,0,0,100,100,10,11
Cc1ccc(NC(=O)Nc2ccccc2F)cc1-c1ccc(C(=O)Nc2ccncc2)cc1 [GSK1398477],0,0,59,33,16,29,0,0,14,37
COC(=O)c1cccc(NC(=O)NC2CCN(c3ccnc(Nc4ccc(OC)cc4)n3)C2)c1 (stereo not shown) [GSK1379746],2,75,4,3,0,0,100,100,0,0
Cc1cnc(N)c(/C=C/c2cncc(C(=O)NCCc3ccc(Cl)cc3Cl)c2)c1.Cl [GSK190937],1,9,0,10,7,12,0,0,6,27
Nc1nccc(-c2c(-c3ccc(F)cc3)ncn2C2CCN(Cc3ccccc3)CC2)n1 [SB-219980],0,38,56,0,0,12,0,0,0,0
COc1ccc(-c2coc3ccc(-c4nnc(C)o4)cc23)cc1,0,0,0,13,5,0,0,0,5,0
COc1nccc(-c2c(-c3ccc(F)cc3)ncn2CCCN2CCOCC2)n1 [SB-282852],33,0,29,0,0,0,0,0,0,0
O=c1cc(N2CCOCC2)nc2n(Cc3cccc(Cl)c3Cl)c3ccccc3n12 [GSK2299009],0,0,34,36,13,43,0,0,21,33
Cc1ccc(NC(=O)Nc2ccc(Cl)c(C(F)(F)F)c2)cc1-c1ccc(C(=O)Nc2ccncc2)cc1 [GSK1398470],0,9,2,15,12,17,0,4,13,25

SMILES,%Inh (BTK) [%],%Inh (BUB1) [%],%Inh (CAMK1B) [%],%Inh (CAMK1D) [%],%Inh (CAMK1G) [%],%Inh (CAMK1) [%],%Inh (CAMK2A) [%],%Inh (CAMK2B) [%],%Inh (CAMK2D) [%],%Inh (CAMK2G) [%]
COc1ccc(CSc2nnc(-c3ccc4nccn4c3)o2)cc1C(F)(F)F,15,0,8,0,22,5,2,32,11,16
Cc1nccc(-c2c(-c3ccc(F)cc3)ncn2CCCN2CCOCC2)n1.Cl [SB-282975],6,0,0,0,0,0,0,0,7,0
COC(=O)C(Cc1ccccc1)NC(=O)NC1CCN(c2ccnc(Nc3ccc(F)cc3)n2)C1 (stereo not shown) [GSK1379714],30,32,34,4,9,2,0,0,8,24
CCCCc1nn2ncccc2c1-c1ccnc(NC2CC2)n1 [GW684374],0,91.3,12,5,9,9,0,0,12,7
COC(=O)c1cccc(NC(=O)NC2CCN(c3ccnc(Nc4ccc(F)cc4)n3)C2)c1 (stereo not shown) [GSK1379725],0,0,16,0,0,0,0,0,0,0
CS(=O)(=O)CCNCc1nc(-c2ccc3ncnc(Nc4ccc5c(cnn5Cc5ccccc5)c4)c3c2)cs1.Cl.Cl [GW569716],20,49,0,9,0,11,0,0,6,16
CNc1cc(-c2ccc3c(N)n[nH]c3c2)nc(N)n1 [GSK2224810],0,53,8,23,0,24,0,13,7,21
CC[C@@H]1CO[C@H](C(=O)Nc2ccccc2)CN1c1cc(-c2ccc3c(N)n[nH]c3c2)nc(NC)n1 [GSK2376236],0,0,29,19,13,7,0,0,21,6
CC(=O)c1c(C)c2cnc(Nc3ccn(C)n3)nc2n(C2CCCC2)c1=O,0,2,8,0,1,0,0,0,13,9
COc1cccc(NC(=O)Nc2ccc(C)c(-c3ccc(C(=O)Nc4ccncc4)cc3)c2)c1 [GSK1398474],0,0,0,25,0,21,0,2,11,22
COc1ccc(Nc2nccc(N3CCC(NC(=O)c4cc5ccccc5s4)C3)n2)cc1 (stereo not shown) [GSK1379738],0,49,0,5,67,17,0,0,59,11
CCn1c(-c2ccccc2)nc2cnccc21 [SB-733416],0,2,44,8,0,0,0,0,0,0
O=C1NC(=O)C(c2ccc(Cl)cc2)=C1Nc1ccc(O)cc1 [SB-340867],0,0,0,99.8,0,100,0,0,0,6
Cl.Cl.Cl.N#Cc1ccc(CCNc2nccc(-c3cccc(CN4CCNCC4)c3)n2)cc1 [GSK2137462],0,0,0,29,24,31,11,3,28,27
CS(=O)(=O)CCNCc1nc(-c2ccc3ncnc(Nc4ccc(OCc5ccccc5)c(Cl)c4)c3c2)cs1.Cl [GW582764],35,62,4,3,0,9,0,0,1,18
COc1cccc(CNC(=O)NC2CCN(c3ccnc(Nc4ccc(F)cc4)n3)C2)c1 (stereo not shown) [GSK1379723],0,27,23,14,0,14,0,0,0,82
CC(=O)c1c(C)c2cnc(Nc3ccc(N4CCNCC4)cn3)nc2n(C2CCCC2)c1=O,0,0,0,2,0,0,0,0,0,0
